Source: PubChem BioAssay AID1851 (National Center for Advancing Translational Sciences (NCATS), 2009)
Screen size: about 16,000 compounds; about 2,600 (16%) were called active. Another 20% or so got no clear call; they are omitted. Calls follow the shape of the dose curve; as a rule, active = well fitted curve in the direction sought with a large enough effect; inconclusive = small, poorly fitted or top-dose-only effect, or effect the other way; inactive = no such curve, though single readings can be large or run the other way. These entries were drawn from the full list.

Biological target: Cytochrome P450 2D6 (Homo sapiens) (UniProt P10635)
Sequence (P10635 whole entry, looked up): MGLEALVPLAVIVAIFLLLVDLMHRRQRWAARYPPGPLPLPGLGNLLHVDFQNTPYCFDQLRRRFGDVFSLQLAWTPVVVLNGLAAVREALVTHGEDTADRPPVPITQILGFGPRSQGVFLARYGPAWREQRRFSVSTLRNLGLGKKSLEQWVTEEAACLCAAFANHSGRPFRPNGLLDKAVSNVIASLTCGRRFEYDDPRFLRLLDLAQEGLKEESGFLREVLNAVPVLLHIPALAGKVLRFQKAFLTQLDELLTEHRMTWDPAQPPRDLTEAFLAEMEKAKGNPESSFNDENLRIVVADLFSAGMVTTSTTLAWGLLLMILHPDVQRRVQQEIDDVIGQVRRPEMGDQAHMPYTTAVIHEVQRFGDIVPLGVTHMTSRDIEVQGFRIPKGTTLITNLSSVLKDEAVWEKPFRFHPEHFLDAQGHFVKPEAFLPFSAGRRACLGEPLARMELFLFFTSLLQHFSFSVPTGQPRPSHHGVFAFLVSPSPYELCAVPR
Assay: Cytochrome panel assay with activity outcomes
Conditions: recombinant CYP, pro-luciferin dealkylation, luminescence, p450-cyp2d6; series mostly up to 57.1 µM; activity, negative = inhibition: at the top concentration
% is scaled to controls: 0 for no effect and ±100 for the full control effect.

Row | Compound | activity, negative = inhibition | AC50
1 | O=C(O)c1ccc(C(=O)Nc2cccc3ccccc23)c(C(=O)O)c1 | 10.4% [at 11.4 µM] (inactive) | –
2 | COc1ccc(-c2ccc(/C=C3\C(=O)N(c4ccccc4)N=C3c3ccccc3)o2)c([N+](=O)[O-])c1 | -5.74% (inactive) | –
3 | O=C(NCCCN1CCN(c2ccccc2F)CC1)C1CCC(=O)N1C1CCCCC1 (configuration not stated) | -17.4% (inactive) | –
4 | Cc1ccc2oc(-c3cccc(NC(=S)NC(=O)/C=C/c4ccco4)c3)nc2c1 | 17.9% (inactive) | –
5 | CC1CCCC(C)N1CCNC(=O)Cn1nc(-c2ccccc2)ccc1=O (configuration not stated) | – | 22.4 µM (active)
6 | CNC(=S)N1CCN(c2ccccc2OC)CC1 | 1.48% (inactive) | –
7 | CCOC(=O)Nc1ccc2c(c1)N(C(=O)CCN1CCN(C)CC1)c1ccccc1S2 | -21.6% (inactive) | –
8 | CCCC(C(=O)Nc1nccs1)c1ccccc1 (configuration not stated) | – | 25.1 µM (active)
9 | OCCCNc1ncnc2[nH]ncc12 | 15.1% [at 11.4 µM] (inactive) | –
10 | O=S(=O)(c1ccccc1)N1CCC2(CCCN(Cc3ccncc3)C2)CC1 | – | 1 µM (active)
11 | O=C(O)CSc1sc(=S)sc1SCC(=O)O | -6.18% (inactive) | –
12 | COC(=O)N1CCC[C@@]2(CCN(C(=O)Nc3ccccc3)C2)C1 | 4.3% (inactive) | –
13 | OCCN(C=NC1=NN(c2cccc(C(F)(F)F)c2)CC1)CCO | -7.95% (inactive) | –
14 | CCOc1ccc(N2C(=O)CN=C2Nc2ccccc2F)cc1 | -7.99% (inactive) | –
15 | O=S(=O)(c1ccccc1)N1CCC2(CCCN(Cc3nccs3)C2)CC1 | 12% (inactive) | –
16 | COc1ccc(C(=O)N/N=C2/SCC(=O)N2Cc2ccc3c(c2)OCO3)cc1OC | – | 15.8 µM (active)
17 | O=c1c(-c2ccc(Cl)cc2)nc2cnc(N3CCOCC3)nc2n1CCc1ccccc1 | 3.89% (inactive) | –
18 | c1ccc2c(c1)c1ccccc1n2Cn1c2ccccc2c2ccccc21 | -12.9% [at 11.4 µM] (inactive) | –
19 | O=C(CN1C(=O)C2C3C=CC(C3)C2C1=O)Nc1ccc(C(=O)O)cc1 (configuration not stated) | 1.81% (inactive) | –
20 | Cc1nn(C(=O)c2ccco2)c(C)c1Sc1ccccc1 | – | inactive
21 | Nc1ccc(S(=O)(=O)NCc2nccs2)cc1 | -11% [at 11.4 µM] (inactive) | –

Row | Compound | activity, negative = inhibition | AC50
22 | N#Cc1cccc(-c2nccc(-n3ccnc3)n2)c1 | – | 12.6 µM (active)
23 | COc1cc(C(=O)NCC(c2cccnc2)N2CCN(C)CC2)cc(OC)c1OC (configuration not stated) | 2.45% (inactive) | –
24 | O=C(NCCc1c[nH]c2ccccc12)[C@H]1C[C@@H]1[C@H](NP(=O)(c1ccccc1)c1ccccc1)c1ccccc1 | -6.77% (inactive) | –
25 | CCC(=O)Nc1nnc(C(C)(C)C)s1 | 1.82% (inactive) | –
26 | CC(=O)Nc1ccc(S(=O)(=O)NCCc2ccc(F)cc2)cc1 | – | 15.8 µM (active)
27 | CN(Cc1cc2ccccc2[nH]c1=O)S(C)(=O)=O | -11.9% (inactive) | –
28 | O=C1CC(N2CCN(C(c3ccccc3)c3ccccc3)CC2)C(=O)N1Cc1ccc(N2CCCC2=O)cc1 (configuration not stated) | -26.1% (inactive) | –
29 | O=c1c(-c2cc(F)cc(F)c2)nc2cnc(N3CCOCC3)nc2n1-c1ccccc1 | 0.324% (inactive) | –
30 | Cc1cc(Cl)nc(NC(=O)CSc2ccc(Cl)cc2)n1 | 18.7% [at 11.4 µM] (inactive) | –
31 | Cc1cccc(C(=O)NC(=S)N2CCN(C)CC2)c1 | 0.609% (inactive) | –
32 | CCOC(=O)C1=C(O)C(Nc2nccs2)(C(F)(F)F)N=C1C (configuration not stated) | -6.02% (inactive) | –
33 | Cc1cccc(C)c1NC(=O)CSc1nc(C)c(CC(=O)c2ccc(Br)cc2)c(C)c1C#N | -9.75% (inactive) | –
34 | CN1CCCC[C@@H]1CCN1CCCCC1 | -1.48% [at 11.4 µM] (inactive) | –
35 | COC(=O)CSc1ncc(OC)c(OC)n1 | -7.49% (inactive) | –
36 | O=C(N=NC(=O)c1ccc2c(O)n(C3CCCCC3)c(O)c2c1)c1cccnc1 | 15.3% (inactive) | –
37 | N=c1ccn2c(n1)O[C@@H]1[C@@H](O)[C@H](CO)O[C@H]12 | 0.0096% (inactive) | –
38 | O[C@H](CNc1ccccn1)c1ccccc1 | – | 1.58 µM (active)
39 | Cc1cccc(NC(=S)N(CCc2nc3cc(C)c(C)cc3[nH]2)Cc2cccnc2)c1 | – | 3.16 µM (active)
40 | CN(C)c1ccc(-c2nc(-n3ccnc3)c3ccccc3n2)cc1 | – | 7.94 µM (active)
41 | COc1ccc(-c2nn3cnnc3s2)cc1OC | -5.22% (inactive) | –
42 | O=C(c1cnccn1)N1CCC2(CC1)CN(C(c1ccccc1)c1ccccc1)C2 | – | 6.31 µM (active)

Row | Compound | activity, negative = inhibition | AC50
43 | COc1cccc(Nc2ncc3ncc(=O)n(C)c3n2)c1 | -4.79% (inactive) | –
44 | CC(=O)Nc1ccc(Nc2ncnc3c2cnn3-c2ccccc2)cc1 | -16.2% (inactive) | –
45 | CC(C)C(NC(=O)OCc1ccccc1)C(=O)O (configuration not stated) | 23.6% (inactive) | –
46 | Cc1oc(-c2ccccc2F)nc1CSCC(=O)NCc1ccc2c(c1)OCO2 | – | 2.24 µM (active)
47 | CCOC(=O)C1C(=O)C=C(c2ccc(C)cc2)CC1c1ccco1 (configuration not stated) | – | inactive
48 | O=S(=O)(c1ccccc1)N1CCCC1c1nc2ccccc2s1 (configuration not stated) | -27.6% (inactive) | –
49 | COc1ccc(C(C(=O)NC2CCCCC2)N(C(=O)Cc2c[nH]c3ccccc23)c2ccc(NC(C)=O)cc2)cc1OC (configuration not stated) | -30.5% (inactive) | –
50 | COCCNC(=O)c1cc(-c2cccc(OC)c2)on1 | -14.9% (inactive) | –
51 | CN1CCCC2(CCN(S(=O)(=O)c3ccccc3)CC2)C1 | -20.3% (inactive) | –
52 | COc1cc2cc3c4cc(OC)c(OC)cc4cc[n+]3c(C)c2cc1OC | 4.46% [at 25.6 µM] (inactive) | –
53 | NC(=O)C[C@H](NC(=O)Cc1ccc(O)cc1O)C(=O)O | 5.57% (inactive) | –
54 | CCOC(=O)c1cnn(-c2cc(Oc3ccccc3)ncn2)c1N | -6.66% (inactive) | –
55 | CC(C)(CO[C@H]1C[C@H]2CC[C@@]1(C)C2(C)C)[N+](=O)[O-] | 11.9% [at 11.4 µM] (inactive) | –
56 | O=C(O)CNC(=O)[C@@H](CS)Cc1ccccc1 | -0.986% [at 25.6 µM] (inactive) | –
57 | O=C(CC1C(=O)N(c2ccc(Cl)cc2)C(=S)N1CCc1ccncc1)Nc1ccc(F)cc1 (configuration not stated) | – | 2.24 µM (active)
58 | CN(C)c1ccc(-c2nccc(NCc3ccccc3)n2)cc1 | – | 3.16 µM (active)
59 | COC(=O)c1[nH]c(C)c(/C(O)=C2\C(=O)C(=O)N(CCN(C)C)C2c2cccs2)c1C (configuration not stated) | 5.67% (inactive) | –
60 | CCOc1cc(/C=C2/C(=N)N3C=CSC3=NC2=O)ccc1OCCCOc1ccccc1C | 1.57% (inactive) | –
61 | CC1CCC2(CC1)N=C(N)Nc1nc3ccccc3n12 (configuration not stated) | – | 2.82 µM (active)
62 | CCOC(=O)N1CCC(NC(=O)CCC(=O)N2CC(C)Oc3ccc(C)cc32)CC1 (configuration not stated) | -4.46% (inactive) | –
